Experimental data published in PubChem BioAssay AID720519 (National Center for Advancing Translational Sciences (NCATS), 2013).
Results filed as inconclusive are left out. Activity calls are given as the source filed them. Calls come from the whole dose curve; as a rule, active = well fitted activation curve with a large enough effect; inconclusive = small, poorly fitted or top-dose-only effect; inactive = flat fitted curve, though single readings scatter.

Experiment: qHTS for Inhibitors of Cell Surface uPA Generation: Confirmatory Assay for Cherry-picked Compounds
Conditions: cell surface uPA activity generation, qHTS confirmation; series mostly up to 115 µM
Summary of the method: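 RAW 264.7 cells at 4000/well, incubated overnight, then treated with compounds. After 24 h at 37 C, viability was read by ATPlite luminescence. An increase in signal indicates blocked uPA-dependent LF entry.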

Potency, inactive:
O=C(CCCOc1ccc(Cl)cc1Cl)NCc1ccncc1, Cc1ccc(-n2cccc2C(=O)NS(=O)(=O)c2ccc(C)cc2)cc1, C=CC[n+]1c(/C=C/c2ccc(OC(C)=O)c(OC)c2)ccc2ccccc21, Cc1cc(C)c(NC(=O)Cn2nnc(C(=O)NCc3ccc4c(c3)OCO4)c2N)c(C)c1, COc1ccc(NC(=O)CN2C(=O)CSc3ncccc32)cc1, O=C(O)c1ccc(-c2ccc(/C=C3\NC(=O)N(Cc4ccc(Cl)cc4)C3=O)o2)cc1, COc1ccc([C@@H]2[C@@H]3C(=O)N(C(C)(C)C)C(=O)[C@@H]3[C@]3(C)C(=O)N(c4cccc(Cl)c4)C(=O)N23)cc1, COc1cccc(CNC(=O)C2CCCN(S(=O)(=O)c3ccc4c(c3)C(C)(C)C(=O)N4C)C2)c1 (stereo not drawn), CC(=O)Nc1c2c(nn1-c1cccc(C)c1)CSC2, O=C1[C@H]2[C@@H](c3ccc(F)cc3)N3C(=O)N(c4cccc(F)c4)C(=O)[C@@]3(Cc3ccc(Cl)cc3)[C@H]2C(=O)N1C1CCCCC1, O=C(NC1CCCCC1)C(c1ccco1)N(C(=O)c1csnn1)c1cccc(Cl)c1 (stereo not drawn), Cc1cnc(CNC(=O)C2CCC(=O)N(CCc3cccc(F)c3)C2)[nH]1 (stereo not drawn), CCCS(=O)(=O)c1ccc(COC(=O)Cc2ccc([N+](=O)[O-])cc2)cc1, O=C1OCC/C1=C\c1ccc(O)cc1, COc1ccc(C(CNC(=O)C(C)Oc2ccc(Br)cc2)N2CCCC2)cc1 (stereo not drawn), Cc1cnc(CNC(=O)CC2C(=O)NCCN2Cc2ccccc2C(F)(F)F)cn1 (stereo not drawn), COC(=O)[C@@]1(Cc2ccc(F)cc2)[C@H]2c3cc(C(=O)N(C)C)n(Cc4c(CO)[nH]cc(C)c4=O)c3C[C@H]2CN1C(=O)c1ccccc1, Cc1cccc(NC(=O)c2cc3c(=O)n4ccccc4nc3s2)c1, Cc1ccc(-n2ncc(C(=O)NC3CC3)c2C2CCN(C(=O)OC(C)(C)C)CC2)cc1, OCC1CCCCN1CC(O)COC(c1ccc(F)cc1)c1ccc(F)cc1 (stereo not drawn), CS(=O)(=O)c1ccc(Cl)c(NC(=O)COC(=O)CNC(=O)c2cccs2)c1, CCOCCCn1c(SCC(=O)Nc2oc(C)c3c(C)n[nH]c(=O)c23)nc2ccccc2c1=O, CC(C)c1ccc(C2/C(=C(\O)c3ccc4c(c3)OCCO4)C(=O)C(=O)N2CCN2CCOCC2)cc1 (stereo not drawn), CCCCNC(=O)c1cc2c(-c3ccc(Cl)cc3)nn(C)c2s1, Cc1cccc(N2C(=O)c3cccc(Oc4ccc(Cl)cc4)c3C2=O)c1, O=C(C1CCN(c2nnc(N3CCCC3=O)s2)CC1)N1CCN(c2cccc(C(F)(F)F)c2)CC1, CCCCCN(C(=O)CCC(=O)OCCOc1cccc(Cl)c1)c1c(N)n(CCCC)c(=O)[nH]c1=O, Cc1ccc(/C=N/NC(=O)c2ccc3nc[nH]c3c2)s1, O=C(CN1CCOC1=O)N1CCCC(Nc2ccc(F)c(F)c2)C1 (stereo not drawn), O=[N+]([O-])c1cccc2c(N3CCOCC3)ccnc12, O=S(=O)(NCCc1ccccc1F)c1cccc(S(=O)(=O)N2CCOCC2)c1, CC(C)(C)C(=O)NCCc1nc2ccccc2n1CC(=O)c1ccc(Cl)cc1, NC(=O)C1CCN(C(=O)c2cccc3ccccc23)CC1, C=CCOC(=O)C1=C[C@H](c2ccc(C(F)(F)F)cc2)[C@@H](CCCO)[C@H](OCC)O1, CCCNC(=O)C1CCC(CNS(=O)(=O)c2ccc3c(c2)CC(C)N3C(C)=O)CC1 (stereo not drawn), CN(C)C(=O)NC(NC(=S)Nc1ccccc1)C(Cl)(Cl)Cl (stereo not drawn), COc1ccccc1C(=O)NCc1ccccc1, Cc1ccc(S(=O)(=O)N2CCC(C)CC2)cc1
